Calls of active or inactive are those of the source.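 Rule for the calls: active = inhibition above 20% together with a positive visual image hit; inconclusive = visual image hit but inhibition not above 20%; inactive = no visual image hit.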
Assay: inhibitors of TNFa-induced NFkB p65 translocation, primary screen, imaging, HUVEC, MLSMR starter and 10KST1 sets (AID 438);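 note: compound added about 3h40 before a 20 min TNFalpha stimulation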;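 for inhibition: signal is the nuclear over cytoplasmic p65 intensity ratio per well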
Settings: HUVEC TNFa-induced p65 nuclear translocation; cell count: measured here: nuclei count (cytotoxicity indicator), at 2.08 µM; inhibition: at 2 µM, stronger effect = higher value, 0% TNFa-plus-vehicle, 100% no-TNFa wells

Compound | cell count | inhibition
C(=N\n1cnnc1)/c1cccc(OCCOc2ccccc2)c1 | 237 | 7.1% (inactive)
CCN(CC)C(c1ccc(C)cc1)c1nnnn1C1CCCCC1 (configuration not stated) | 438 | -6.7% (inactive)
CCOC(=O)Nc1ccc2c(c1)N(C(=O)CCN1CCOCC1)c1ccccc1S2 | 313 | -2.1% (inactive)
Cc1cc(=O)c2n(Cc3ccccc3Cl)nc[n+]2[nH]1 | 800 | 6% (inactive)
CC12CN3CCN(CC(C3)C1(O)CN1CCCCC1)C2 (configuration not stated) | 305 | 1.7% (inactive)
Cc1cc(C)n(C(C)n2nc(C)cc2C)n1 | 367 | 4.3% (inactive)
COC(=O)CSc1nnc(CSc2nc(C)cc(C)n2)n1Cc1ccco1 | 567 | 5.2% (inactive)
Cc1cc(NC(=O)CSc2nc(C3CCCCC3)nc3ccccc23)no1 | 725 | -4.4% (inactive)
Cc1cccc(C)c1NC(=O)COC(=O)c1nonc1N | 429 | -1.3% (inactive)
CCn1c(=N)n(CC(=O)c2ccco2)c2ccccc21 | 407 | -11.8% (inactive)
C=C(C)Cn1c(CCCNC(=O)C(C)(C)C)nc2ccccc21 | 770 | -19.6% (inactive)
Cc1cn(C2CC3OCC3O2)c(=O)[nH]c1=O (configuration not stated) | 381 | 2.5% (inactive)
CC(=O)Nc1ccc(Cc2ccncc2)cc1 | 528 | -7.4% (inactive)
O=C(Nc1ccon1)c1cccc(S(=O)(=O)N2CCCC2)c1 | 307 | -2.7% (inactive)
CCOC(=O)c1sc(NC(=O)CSc2ncn(-c3ccccc3)n2)nc1C | 527 | -6.5% (inactive)
O=C(Nc1ccccc1)N(CCCN1CCOCC1)Cc1cc2cc3c(cc2[nH]c1=O)OCCO3 | 390 | 8% (inactive)
COCC(=O)n1nc(NCc2ccc(OC)cc2)nc1NCc1ccc(OC)cc1 | 614 | 2% (inactive)
Cc1ccc(S(=O)(=O)N2CCN(C(=O)N3CCOCC3)C2c2ccc(N(C)C)cc2)cc1 (configuration not stated) | 377 | -0.5% (inactive)
COc1cccc2c(=O)cc(C)n(CC(=O)Nc3ccc(C)c(C)c3)c12 | 456 | 9.4% (inactive)
O=C(NCc1cccnc1)c1cccc(C(F)(F)F)c1 | 355 | 5.2% (inactive)
COc1ccc(C(=O)Nc2ccc(Cl)c(Cl)c2)c(OC)n1 | 799 | -7.1% (inactive)
COc1cc(C(=O)OCc2cc3ccccc3[nH]c2=O)cc(OC)c1OC | 833 | -3.9% (inactive)
COc1cc(C)c(Br)cc1S(=O)(=O)N1CCOCC1 | 397 | 6.3% (inactive)
FC(F)Oc1cccc2cccnc12 | 538 | -5.8% (inactive)
Cc1ccc(OCC2Cn3c(nc4c3c(=O)n(C)c(=O)n4C)O2)cc1 (configuration not stated) | 423 | 1.8% (inactive)
Cc1cnc(C(=O)Nc2ccccc2-n2cccc2)cn1 | 426 | 6% (inactive)
